# From PubChem BioAssay
# KCNQ2 block: rat KCNQ2 potassium channel inhibitors, primary screen, cell-based, CHO-K1, FluxOR thallium flux, B-score | Potassium voltage-gated channel subfamily KQT member 2 (Rattus norvegicus), O88943 | 20 min; hits give low values | B-score at 10 µM | hit rate 1.1% among 310,000 | AID 2156, 2009;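 active = fluorescence ratio B-score at most minus 3 library SDs, with starting brightness B-score within 2 library SDs, cut at about -5.5 in these data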
# Target sequence (O88943 whole entry, looked up): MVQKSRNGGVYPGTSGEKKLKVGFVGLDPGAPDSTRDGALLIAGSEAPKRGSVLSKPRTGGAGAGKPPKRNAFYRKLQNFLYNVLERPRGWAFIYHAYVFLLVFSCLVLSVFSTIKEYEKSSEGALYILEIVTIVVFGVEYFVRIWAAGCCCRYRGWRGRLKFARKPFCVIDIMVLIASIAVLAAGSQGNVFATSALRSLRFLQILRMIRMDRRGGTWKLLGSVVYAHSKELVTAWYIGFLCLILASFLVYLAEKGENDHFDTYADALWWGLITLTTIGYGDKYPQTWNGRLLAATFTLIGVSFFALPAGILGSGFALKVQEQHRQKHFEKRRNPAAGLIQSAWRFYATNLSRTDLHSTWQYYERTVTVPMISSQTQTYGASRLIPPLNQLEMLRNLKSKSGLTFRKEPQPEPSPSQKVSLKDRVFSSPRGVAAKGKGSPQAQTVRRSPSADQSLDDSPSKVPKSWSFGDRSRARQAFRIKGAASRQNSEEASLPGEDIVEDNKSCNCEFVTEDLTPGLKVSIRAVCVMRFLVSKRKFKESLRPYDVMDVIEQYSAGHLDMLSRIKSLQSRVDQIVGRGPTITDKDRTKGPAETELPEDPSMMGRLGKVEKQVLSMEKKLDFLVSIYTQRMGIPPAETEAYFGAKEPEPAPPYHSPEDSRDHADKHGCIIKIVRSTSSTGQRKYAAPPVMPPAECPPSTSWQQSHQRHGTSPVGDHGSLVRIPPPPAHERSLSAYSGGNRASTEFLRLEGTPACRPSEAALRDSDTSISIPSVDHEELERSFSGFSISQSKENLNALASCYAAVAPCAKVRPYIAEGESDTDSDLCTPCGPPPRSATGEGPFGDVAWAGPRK
# KCNQ2 enhance: potentiators of rat KCNQ2 potassium channel; CHO-K1 KCNQ2, FluxOR thallium flux fluorescence; hits give high values; B-score at 10 µM; hit rate 0.54% among 310,000; AID 2239, 2010;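 active = fluorescence ratio B-score at least 3 SD of library B-scores, with initial fluorescence B-score within 3 of them, cut at about 5.3 in these data; same plate scores as AID 2156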;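 note: B-score of peak minus minimum over baseline fluorescence ratio after K+ and Tl+ stimulus; positive B-score means potentiation of KCNQ2 with more thallium influx and brighter signal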
# Kir21 confirm: mouse Kir2.1 channel blockers, retest, confirmation, cell-based, FluxOR thallium flux, duplicate. Kir2.1-expressing cells, FluxOR thallium flux fluorescence; hits give low values. Tl flux remaining, % of negative control (hits give low values), % at 10 µM. hit rate 41% among 2,300. AID 2032, 2009. shares compounds with KCNQ2 enhance;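 active = Primary-screen hit whose thallium flux fell at least 3 control SD below untreated wells in both duplicates, with normal baseline fluorescence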;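 note: 0% = blank wells without stimulus and 100% = stimulated no-compound controls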
# HEK293 ctr: counter-screen for Kir2.1 inhibitors: effect in parental HEK293 cells | shares compounds with KCNQ2 enhance | FluxOR thallium flux fluorescence; 0% = unstimulated blank wells | FluxOR signal as % of negative control (100 = no effect), % at 10 µM | hit rate 19% among 2,300 | AID 2105;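 active = dye signal at least 3 control SD above or below untreated wells in both duplicates, raw fluorescence within 3, either direction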;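 note: percent is based on the flux ratio of peak minus minimum fluorescence over baseline F0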
# CHO-K1 ctr: nonspecific thallium flux increase in parental CHO-K1, confirmation, counter-screen for KCNQ2 potentiator project, cell-based, FluxOR thallium flux, duplicate; hit rate 43% among 1,200; shares compounds with KCNQ2 enhance; parental CHO-K1 cells, FluxOR thallium flux fluorescence; zero = vehicle mean+3SD, 100% = vehicle-minus-blank window; activity increase over 3SD of controls, % at 10 µM;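 active = signal rise of at least 3 SD above the untreated control mean, in both duplicate wells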;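 note: counter screen of KCNQ2 potentiator hits so any rise reflects channel-independent effects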
# KCNQ1 pot spec: human KCNQ1 channel potentiation off-target, confirmation, selectivity assay for KCNQ2 potentiator project, cell-based, CHO, FluxOR thallium flux; shares compounds with KCNQ2 enhance; CHO KCNQ1 stable, FluxOR thallium flux fluorescence; beyond 3SD, as % of vehicle-control signal; activation over 3SD threshold, % at 10 µM; hit rate 28% among 1,200;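 active = fluorescence ratio rise of at least 3 SD of vehicle wells above their mean, in both replicate wells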;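 note: 0% = vehicle mean plus 3 SD and 100% = vehicle minus unstimulated blank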
# KCNQ2 pot conf: rat KCNQ2 channel potentiators, confirmation, cell-based, CHO, FluxOR thallium flux, duplicate | CHO-KCNQ2 cells, FluxOR thallium flux fluorescence | shares compounds with KCNQ2 enhance | hit rate 68% among 1,200 | potentiation, less the hit threshold, % at 10 µM;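 active = fluorescence ratio rising 3 SD or more over the vehicle control mean in both replicates, plus primary screen hit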;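 note: peak minus minimum thallium fluorescence divided by baseline after K/Tl stimulus; 0% = vehicle mean plus 3 SD and 100% = vehicle minus unstimulated blank difference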
# Kir21 spec: mouse Kir2.1 channel activation off-target, confirmation, selectivity assay for KCNQ2 potentiator project, cell-based, HEK293, FluxOR thallium flux. shares compounds with KCNQ2 enhance. HEK293 Kir2.1, FluxOR thallium flux fluorescence. activity over 3SD threshold, % at 10 µM. hit rate 2% among 1,200. AID 2345, 2010;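 active = fluorescence ratio rise of at least 3 SD above the vehicle-control mean, seen in both replicates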;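 note: 0% = vehicle mean plus 3 SD and 100% = vehicle minus no-stimulus blank window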
# KCNQ2 W236L pot: potentiators of retigabine-insensitive KCNQ2 W236L, mechanism study for KCNQ2 potentiator project, cell-based, rat KCNQ2 W236L, CHO, automated patch clamp | shares compounds with KCNQ2 enhance | automated patch clamp current | current increase over 3SD of negative controls (%), hits give high values, % at 25 µM | hit rate 10% among 940 | AID 2558, 2010;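 active = current increase at least 3 SD of the untreated controls above them in both duplicate recordings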
# An asterisk follows results filed as active; i = inactive; x = no result shown. Compounds with a hit are over-represented: about 1.6% of the library has one in this group of screens.
SMILES,KCNQ2 block,KCNQ2 enhance,others
Cc1ccc(C(=O)Nc2onc(C)c2C#N)cc1,i,x,
COc1ccccc1C(=O)NNC(=O)C(=O)Nc1ccc(C)cc1,i,21.7*,Kir21 confirm=i;HEK293 ctr=416.5%*;CHO-K1 ctr=-20.6;KCNQ1 pot spec=24.6*;KCNQ2 pot conf=46.9*;Kir21 spec=-16.8;KCNQ2 W236L pot=i
O=C(Nc1cccnc1)c1ccc(Oc2ccccc2)cc1,i,18.4*,Kir21 confirm=i;HEK293 ctr=i;CHO-K1 ctr=-12.4;KCNQ1 pot spec=-17.9;KCNQ2 pot conf=85.1*;Kir21 spec=-49.0;KCNQ2 W236L pot=i
CCOc1ccc(NC(=O)c2ccco2)cc1,i,1.84,
COc1ccc(CNC(=O)C(C)OC(=O)c2cccs2)cc1 (stereo not given),i,0.41,
COc1ccc(O)c(CN2CCCC(N3CCc4ccccc4C3)C2)c1 (stereo not given),i,x,
O=C1CCc2cc(S(=O)(=O)NC3CCCCC3)cc3c2N1CC3,i,x,
S=c1nc(-c2ccccc2)[nH]c2ccc(Br)cc12,i,28.6*,Kir21 confirm=i;HEK293 ctr=i;CHO-K1 ctr=-74.3;KCNQ1 pot spec=20.9*;KCNQ2 pot conf=66.0*;Kir21 spec=-18.4;KCNQ2 W236L pot=i
O=C(COC(=O)c1ccc([N+](=O)[O-])o1)Nc1cccc(S(=O)(=O)N2CCCCC2)c1,i,0.25,
CCN1CCc2nc3sc(C(=O)N4CCc5ccccc5C4)c(N)c3cc2C1,i,x,
COc1ccc(/C(N)=N/OC(=O)CCc2ccccc2)cc1OC,i,x,
Cc1cc(C)c(C(=O)OCC(=O)Nc2cccc(S(=O)(=O)N3CCCCC3)c2)c(C)c1,i,0.91,
Cc1cccnc1NC(=O)C1CCC1,i,0.64,
C=CCN(c1ccccc1)S(=O)(=O)c1cccc(C(=O)OCC(=O)NCCOC)c1,i,1.29,
CCOC(=O)c1cc(C(C)(C)C)oc1CN,i,0.39,
CCN(c1nc(N)c(C(=O)N=C(N)N)nc1Cl)C(C)C,i,5.33*,Kir21 confirm=41.5%*;HEK293 ctr=i;CHO-K1 ctr=9.8*;KCNQ1 pot spec=-9.2;KCNQ2 pot conf=-2.2;Kir21 spec=-93.6;KCNQ2 W236L pot=i
Cc1ccc(C)c(-c2cc(C(=O)Nc3nccs3)c3ccccc3n2)c1,i,x,
CCCCCCSC1=C(C#N)C(c2ccc(C)o2)CC(=O)N1 (stereo not given),i,x,Kir21 confirm=59.5%*;HEK293 ctr=i
COc1ccccc1N(C(=O)c1ccco1)C(C(=O)NC1CCCCC1)c1cc(OC)c(OC)c(OC)c1 (stereo not given),i,x,
CCOC(=O)/C(C(=Nc1ccccc1)Nc1ccccc1)=C(\C)O,i,x,
O=C(NC(=S)Nc1ccc(C(F)(F)F)cc1)c1csnn1,i,21.2*,Kir21 confirm=i;HEK293 ctr=398.0%*;CHO-K1 ctr=2.2*;KCNQ1 pot spec=-25.8;KCNQ2 pot conf=69.4*;Kir21 spec=-22.6;KCNQ2 W236L pot=i
COc1ccc(NC(=O)c2cccc(N3C(=O)NC4CC3(C)Oc3ccccc34)c2)cc1 (stereo not given),i,x,
Cn1ncc(Cl)c1C(=O)N/N=C/c1ccccn1,i,x,
CCOc1ccc(-n2c(=O)c3sccc3n(CC(=O)NCCc3ccc(OC)c(OC)c3)c2=O)cc1,i,x,
COc1cccc(Oc2nnnn2-c2ccccc2)c1,i,x,
SMILES,KCNQ2 block,KCNQ2 enhance,others
CCOC(=O)C(=CNc1ccc(NC2=NCC(C)(C)S2)cc1)C(=O)OCC,i,x,Kir21 confirm=58.5%*;HEK293 ctr=i
Cc1[nH]n(-c2ccccc2)c(=O)c1/C=N/NC(=O)c1ccc(O)cc1O,i,x,
N/C(=N\OC(=O)CCC1CCCCC1)c1cccc([N+](=O)[O-])c1,i,11.4*,Kir21 confirm=i;HEK293 ctr=i;CHO-K1 ctr=24.5*;KCNQ1 pot spec=-14.6;KCNQ2 pot conf=29.6*;Kir21 spec=-38.8;KCNQ2 W236L pot=i
C=CCN(CC=C)C(=S)NC(=O)c1ccc(OC)cc1,i,2.95,
Fc1ccccc1Cc1noc(CN2CCC(OCc3cccnc3)CC2)n1,i,0.81,
COc1cc(Br)cc(/C=N/NC(=O)Cc2ccccc2)c1O,i,5.29*,Kir21 confirm=i;HEK293 ctr=72.5%*;CHO-K1 ctr=-9.9;KCNQ1 pot spec=-18.1;KCNQ2 pot conf=8.0*;Kir21 spec=-36.0;KCNQ2 W236L pot=i
CCOCCCNC(=O)C(NC(=O)Cc1cccs1)c1ccc(Cl)cc1 (stereo not given),i,1.02,
CCOc1ccccc1C(=O)Nc1ccccc1C(N)=O,i,0.61,
COc1ccc(-c2noc(CNC(=O)c3ccoc3C)n2)cc1OC,i,x,
CNC(CC(C)C)C(=O)NC1C(=O)NC(CC(N)=O)C(=O)NC2C(=O)NC3C(=O)NC(C(=O)NC(C(=O)O)c4cc(O)cc(O)c4-c4cc3ccc4O)C(O)c3ccc(c(Cl)c3)Oc3cc2cc(c3OC2OC(CO)C(O)C(O)C2OC2CC(C)(N)C(O)C(C)O2)Oc2ccc(cc2Cl)C1O (stereo not given),i,x,
CCN(CC1CCCO1)C(=O)c1cc(COc2ccccc2SC)on1 (stereo not given),i,x,
N=c1n(Cc2ccc(Cl)cc2)c2ccccc2n1CC(O)COc1ccccc1 (stereo not given),i,x,
Cc1ccc(-c2csc(=S)[nH]2)cc1,i,22.5*,Kir21 confirm=i;HEK293 ctr=538.0%*;CHO-K1 ctr=-22.9;KCNQ1 pot spec=23.2*;KCNQ2 pot conf=83.9*;Kir21 spec=11.2*;KCNQ2 W236L pot=i
CSC1=C(C#N)C(CC(C)C)C(C(C)=O)=C(C)N1 (stereo not given),i,1.25,Kir21 confirm=72.5%*;HEK293 ctr=i
CCCCn1c(N)c(N(CCOC)C(=O)COC(=O)C(C)Oc2ccc(Cl)cc2)c(=O)[nH]c1=O (stereo not given),i,1.03,
COc1ccc(N2CCN(C(C)C(=O)Nc3nnc(C)s3)CC2)cc1 (stereo not given),i,x,
CN(C)c1ccc(/C=C2\SC(N3CCCCC3)=NC2=O)cc1,i,x,
O=C(OCC(=O)N1CCCC1)c1cc(Cl)ccc1[N+](=O)[O-],i,0.74,
O=C(CN1CCC(Cc2ccccc2)CC1)Nc1ccc2c(c1)OCCO2,i,5.47*,CHO-K1 ctr=-6.4;KCNQ1 pot spec=-17.3;KCNQ2 pot conf=0.3*;Kir21 spec=-55.4;KCNQ2 W236L pot=i
CC(C)N(Cc1ccccc1)S(=O)(=O)c1ccc2c(c1)NC(=O)CO2,i,0.88,
O=C(c1cc(COc2ccc(F)cc2Cl)on1)N1CCN(c2cnccn2)CC1,i,1.32,
CC1=CC(C)(C)[N+](C)(C)c2ccccc21,i,0.61,
Cc1cccc(NC(=O)CCNC(=O)c2ccco2)c1C,i,x,
O=C1c2ccc(Br)cc2C(=O)N1c1ccc(Cc2ccncc2)cc1,i,x,
